Nine compounds from PMC5540273 (PLoS ONE, 2017) can be followed below.

Among the test systems are LYN; MAK; MAP3K15; MAP3K1; MAP3K2; MAP3K3; MAP3K4; MAP4K2; MAP4K3; MAP4K4; MAP4K5; MAPKAPK2; MAPKAPK5; MARK1; MARK2; MARK3; MARK4; MAST1.
Common to all, as to conditions: concentration: 1 μM, replicates: in singlicate; n = 1
In the next assay the test system is T1, LZK.
T1 construct: gene MAP3K13

The test system of another assay is T2, MEK1.
T2 construct: gene MAP2K1

SMILES strings stand for the structures.
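Also: KINOMEscan kinase panel screen.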

`Cc1ccccc1-n1cnc2c(N)ncnc21` [SKF-97510]: the “%Inh” value in the assay on LYN, with LZK, in the assay on MAK, in the assay with MAP3K15, in the assay with MAP3K1 and with MAP3K2 was 0% throughout. Besides, the “%Inh” value in the assay with MAP3K3, in the assay on MAP3K4, with MAP4K2, in the assay with MAP4K3, in the assay with MAP4K4 and with MAP4K5 was 0% throughout. The “%Inh” value in the assay on MAPKAPK2, in the assay on MAPKAPK5, with MARK1, in the assay with MARK2, with MARK3 and in the assay on MARK4 was 0% throughout. The “%Inh” value was 12% in the assay on MAST1 and 0% in the assay on MEK1.
Regarding `O=c1cc(N2CCOCC2)nc2n(Cc3cccc(Cl)c3Cl)ccn12` [GSK2286295], the “%Inh” value in the assay with LYN is given as 97.8%; in the assay with LZK, 0%; in the assay with MAK, 78%; in the assay with MAP3K15 it was 0%; in the assay with MAP3K1 it was 6%; in the assay with MAP3K2, 0%. The “%Inh” value turned out to be 0% with MAP3K3; 25% in the assay with MAP3K4; 0% in the assay with MAP4K2; 0% with MAP4K3; 4% with MAP4K4; 0% in the assay with MAP4K5. Further, the “%Inh” value was found to be 5% in the assay on MAPKAPK2; 0% in the assay on MAPKAPK5; 0% in the assay with MARK1; 0% in the assay with MARK2; 0% in the assay with MARK3; 0% with MARK4. The “%Inh” value with MAST1 and in the assay on MEK1 was 0% in each case.
Turning to `CN(C)CCN(C)C(=O)c1cc(-c2ccncc2)c(-c2ccc(Cl)c(O)c2)o1.Cl.Cl` [SB-710397], the “%Inh” value in the assay with LYN is recorded as 24%; in the assay with LZK, 15%; with MAK, 42%; with MAP3K15 it was 0%; in the assay on MAP3K1 it was 2%; in the assay on MAP3K2 it was 0%. For the same compound, the “%Inh” value with MAP3K3 was determined as 0%; with MAP3K4, 14%; in the assay with MAP4K2 it was 0%; in the assay with MAP4K3, 0%; in the assay with MAP4K4, 18%; in the assay with MAP4K5, 0%. Besides, the “%Inh” value in the assay with MAPKAPK2 is 2%; in the assay with MAPKAPK5, 0%; in the assay on MARK1 it was 0%; in the assay with MARK2 it was 0%; in the assay on MARK3 it was 0%; in the assay with MARK4, 0%. Also, the “%Inh” value in the assay with MAST1 stood at 10%; in the assay with MEK1, 0%.
On to `COc1cc2ncnc(Nc3ccc4nc(-c5ccccc5)[nH]c4c3)c2cc1OC.Cl` [GW282450], for which the “%Inh” value with LYN turned out to be 0%; in the assay on LZK, 0%; in the assay on MAK it was 0%; in the assay with MAP3K15, 0%; with MAP3K1, 19%; with MAP3K2, 8%. Further, the “%Inh” value is reported as 0% with MAP3K3; 9% in the assay on MAP3K4; 0% with MAP4K2; 3% in the assay with MAP4K3; 0% in the assay with MAP4K4; 0% in the assay on MAP4K5. The “%Inh” value in the assay with MAPKAPK2 amounted to 24%; with MAPKAPK5 it was 0%; in the assay on MARK1, 0%; with MARK2, 0%; with MARK3, 0%; in the assay with MARK4 it was 0%. Also, the “%Inh” value in the assay on MAST1 and in the assay with MEK1 was 0% throughout.
On to `Cn1cncc1-c1ccc2ncnc(Nc3ccc(OCc4ccccc4)cc3)c2c1` [GW320571], for which the “%Inh” value in the assay on LYN worked out at 2%; in the assay on LZK, 0%; in the assay on MAK, 15%; in the assay with MAP3K15, 0%; in the assay on MAP3K1 it was 18%; with MAP3K2, 10%. For the same compound, the “%Inh” value with MAP3K3 is 0%; with MAP3K4 it was 19%; in the assay with MAP4K2, 0%; in the assay on MAP4K3 it was 16%; in the assay on MAP4K4, 25%; in the assay on MAP4K5, 21%. The “%Inh” value is recorded as 21% in the assay on MAPKAPK2; 0% in the assay with MAPKAPK5; 0% in the assay on MARK1; 0% in the assay with MARK2; 0% in the assay with MARK3; 2% in the assay with MARK4. The “%Inh” value in the assay with MAST1 is reported as 0%; in the assay with MEK1, 11%.
Regarding `CCCc1ccc(S(=O)(=O)NC2CCN(c3ccnc(Nc4ccc(F)cc4)n3)C2)cc1` (stereo not drawn) [GSK1379715], the “%Inh” value came to 0% in the assay on LYN; 0% in the assay with LZK; 60% with MAK; 0% in the assay on MAP3K15; 15% with MAP3K1; 2% with MAP3K2. For the same compound, the “%Inh” value in the assay with MAP3K3 was 0%; with MAP3K4 it was 44%; in the assay on MAP4K2 it was 0%; in the assay with MAP4K3, 1%; with MAP4K4 it was 0%; in the assay with MAP4K5, 0%. The “%Inh” value in the assay with MAPKAPK2 was found to be 15%; in the assay with MAPKAPK5, 0%; in the assay with MARK1 it was 0%; with MARK2, 0%; in the assay on MARK3, 0%; in the assay on MARK4, 0%. Also, the entries for the “%Inh” value with MAST1 and with MEK1 were 48% and 0%, respectively.
In the case of `COC(=O)c1c(-c2ccccc2)c2cc(C(=O)O)ccc2c(=O)n1Cc1ccccc1`, the “%Inh” value with LYN came to 16%; in the assay on LZK it was 0%; in the assay on MAK, 0%; in the assay on MAP3K15, 8%; in the assay with MAP3K1 it was 0%; in the assay on MAP3K2 it was 0%. Further, the “%Inh” value in the assay on MAP3K3 came to 0%; with MAP3K4, 4%; in the assay with MAP4K2 it was 0%; in the assay on MAP4K3, 0%; in the assay on MAP4K4 it was 0%; with MAP4K5 it was 7%. The “%Inh” value in the assay with MAPKAPK2 amounted to 3%; with MAPKAPK5, 0%; in the assay with MARK1, 0%; with MARK2, 3%; with MARK3 it was 0%; with MARK4, 0%. For the same compound, the “%Inh” value in the assay with MAST1 and with MEK1 was 0% each time.
With `CCn1c(-c2ccccn2)nc2cnccc21` [SB-736398], the “%Inh” value was determined as 0% in the assay with LYN; 11% with LZK; 11% in the assay on MAK; 2% with MAP3K15; 8% with MAP3K1; 3% in the assay with MAP3K2. In addition, the “%Inh” value was determined as 0% in the assay on MAP3K3; 19% with MAP3K4; 0% with MAP4K2; 0% with MAP4K3; 0% with MAP4K4; 1% in the assay on MAP4K5. Also, the “%Inh” value was 21% with MAPKAPK2; 0% with MAPKAPK5; 0% with MARK1; 0% in the assay with MARK2; 3% in the assay with MARK3; 8% in the assay with MARK4. Further, the entries for the “%Inh” value in the assay with MAST1 and in the assay on MEK1 were 47% and 0%, respectively.
With `Cc1cc(-c2ccc3c(c2)CC[C@@H](N[C@@H](C)c2ccccc2)C3)cnc1N.Cl` [GW412617], the “%Inh” value was determined as 0% in the assay on LYN; 7% in the assay with LZK; 15% with MAK; 0% in the assay on MAP3K15; 17% in the assay with MAP3K1; 20% in the assay with MAP3K2. For the same compound, the “%Inh” value in the assay on MAP3K3 was determined as 0%; in the assay on MAP3K4, 0%; with MAP4K2, 97.4%; with MAP4K3, 36%; in the assay with MAP4K4, 17%; with MAP4K5, 41%. The “%Inh” value in the assay with MAPKAPK2 was 13%; in the assay on MAPKAPK5, 0%; in the assay on MARK1, 4%; in the assay with MARK2, 10%; in the assay with MARK3 it was 32%; in the assay on MARK4, 14%. The “%Inh” value with MAST1 and in the assay with MEK1 was 0% in each case.
